A number with no mark means an inactive call. Results filed as inconclusive are left out. Where a call stands in place of a potency, no number is given. The source made the active and inactive calls. Unless noted, the call rests on the fitted dose curve; in most records, active means well fitted curve in the direction sought with a large enough effect in the repeat runs; inconclusive means weak or mixed curves; inactive means no such curve, though single readings can be large; an effect the other way counts as inactive or inconclusive.
Experiments:
[1] = qHTS assay to test for compound auto fluorescence at 535 nm (green) in HEK293 cells (AID 720680)
[2] = qHTS assay to test for compound auto fluorescence at 460 nm (blue) in HEK293 cell free culture (AID 720681)
Summary of the method: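 Test compounds were pinned into cell-free culture medium (DMEM with 10% FBS) and fluorescence was read directly at Ex/Em 405/460 nm. Signals were expressed as fluorescence equivalents of triamterene, with DMSO vehicle as control.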

[3] = qHTS assay to test for compound auto fluorescence at 535 nm (green) in HEK293 cell free culture (AID 720682)
Summary of the method: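 Steps: dispense DMEM/10% FBS into empty wells; pin in compound or DMSO; measure fluorescence at 485/535 nm. Values are fluorescein equivalents.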

[4] = qHTS assay to test for compound auto fluorescence at 590 nm (red) in HEK293 cell free culture (AID 720683)
Summary of the method: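 Tox21 10K library compounds were pinned into cell-free DMEM with 10% FBS and fluorescence was read at excitation 540 nm. Activity is expressed as Rose Bengal sodium equivalency.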

[5] = qHTS assay to test for compound auto fluorescence at 590 nm (red) in HepG2 cell free culture (AID 720684)
Summary of the method: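 Ex 540 / Em 590 nm read of compound in cell-free MEM (10% FBS). Rose Bengal sodium reference.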

[6] = qHTS assay to test for compound auto fluorescence at 460 nm (blue) in HepG2 cell free culture (AID 720685)
Summary of the method: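 Cell-free plates of MEM plus 10% FBS received 23 nL compound or DMSO vehicle; blue-channel (405/460 nm) intensity scored against triamterene as reference fluorophore.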

[7] = qHTS assay to test for compound auto fluorescence at 535 nm (green) in HepG2 cell free culture (AID 720686)
[8] = qHTS assay to test for compound auto fluorescence at 460 nm (blue) in HepG2 cells (AID 720687)
Summary of the method: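 Cells (2,000/well in MEM with 10% FBS) attached overnight at 37 C, then were exposed to compound or DMSO for 1 hr at 37 C, 5% CO2. Fluorescence read at Ex/Em 405/460 nm, expressed as triamterene-equivalent signal.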

[9] = target: Glucocorticoid receptor (Homo sapiens) (UniProt P04150); assay: qHTS assay to identify small molecule agonists of the glucocorticoid receptor (GR) signaling pathway (AID 720691; active means well fitted activation curve with a large enough effect in the signal ratio in the repeat runs, not every such curve was filed as active; the % refers to the signal ratio)
Glucocorticoid receptor (Homo sapiens), sequence (P04150 whole entry, looked up): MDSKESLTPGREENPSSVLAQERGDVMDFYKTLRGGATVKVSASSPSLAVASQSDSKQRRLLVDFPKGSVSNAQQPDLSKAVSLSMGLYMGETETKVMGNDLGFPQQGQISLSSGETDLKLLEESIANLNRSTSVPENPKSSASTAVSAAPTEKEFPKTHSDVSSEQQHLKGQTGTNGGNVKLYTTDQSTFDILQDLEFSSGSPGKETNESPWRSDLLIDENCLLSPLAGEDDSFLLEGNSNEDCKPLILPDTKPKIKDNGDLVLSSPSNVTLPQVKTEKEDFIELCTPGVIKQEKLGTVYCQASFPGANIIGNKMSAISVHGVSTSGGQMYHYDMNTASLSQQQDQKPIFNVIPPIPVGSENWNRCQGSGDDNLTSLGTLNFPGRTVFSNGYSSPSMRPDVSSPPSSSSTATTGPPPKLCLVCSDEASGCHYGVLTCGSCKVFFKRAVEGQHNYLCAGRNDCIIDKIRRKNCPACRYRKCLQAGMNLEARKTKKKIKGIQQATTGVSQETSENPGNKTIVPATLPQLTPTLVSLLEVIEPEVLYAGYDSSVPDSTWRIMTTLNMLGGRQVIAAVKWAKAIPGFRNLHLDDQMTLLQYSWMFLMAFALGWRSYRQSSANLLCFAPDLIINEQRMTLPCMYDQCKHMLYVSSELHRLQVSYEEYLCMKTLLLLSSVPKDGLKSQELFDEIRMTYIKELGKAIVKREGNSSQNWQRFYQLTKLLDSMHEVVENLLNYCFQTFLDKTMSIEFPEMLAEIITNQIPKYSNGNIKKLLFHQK
Summary of the method: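 Steps: seed GR-bla HeLa cells, incubate 4 h at 37 C/5% CO2; pin-transfer DMSO-dissolved compounds; incubate 18 h at 37 C; add LiveBLAzer B/G FRET substrate; after 2 h at room temperature, measure fluorescence.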

[10] = target: Glucocorticoid receptor (Homo sapiens) (UniProt P04150); assay: qHTS assay to identify small molecule antagonists of the glucocorticoid receptor (GR) signaling pathway (AID 720692; active means well fitted inhibition curve with a large enough effect in the signal ratio in the repeat runs, not every such curve was filed as active; the % refers to the signal ratio; further: potency means the concentration at half of the fitted maximal effect)
Summary of the method: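 Antagonism was scored as loss of dexamethasone-driven (5 nM final) reporter signal in HeLa cells bearing a glucocorticoid response element–beta-lactamase construct, after 18 h compound exposure at 37 C and 2 h FRET substrate loading.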

[11] = qHTS assay to identify small molecule antagonists of the glucocorticoid receptor (GR) signaling pathway - cell viability counter screen (AID 720693); further: nearly all actives have a fitted effect of over 55% in size
[12] = qHTS assay for identifying genotoxic compounds that show differential cytotoxicity against isogenic chicken DT40 cell lines with known DNA damage response pathways - wild type cell line (AID 743012); further: nearly all actives have a fitted effect of over 60% in size; further: potency means the concentration at half of the fitted maximal effect
Summary of the method: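 Cytotoxicity in repair-proficient parental chicken DT40 cells serves as the comparator for Rad54/Ku70- and Rev3-deficient lines. Cells were exposed to compounds for 40 h at 37 C/5% CO2, and ATP-based luminescence (CellTiter-Glo) measured viability.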

[13] = qHTS assay for identifying genotoxic compounds that show differential cytotoxicity against isogenic chicken DT40 cell lines with known DNA damage response pathways - Rev3 mutant cell line (AID 743014); further: nearly all actives have a fitted effect of over 55% in size; further: potency means the concentration at half of the fitted maximal effect
[14] = qHTS assay for identifying genotoxic compounds that show differential cytotoxicity against isogenic chicken DT40 cell lines with known DNA damage response pathways - Rad54/Ku70 mutant cell line (AID 743015); further: nearly all actives have a fitted effect of over 60% in size; further: potency means the concentration at half of the fitted maximal effect
[15] = qHTS assay to identify small molecule antagonists of the androgen receptor (AR) signaling pathway - cell viability counter screen (AID 743033; further: nearly all actives have a fitted effect of over 45% in size)
[16] = qHTS assay to identify small molecule antagonists of the androgen receptor (AR) signaling pathway using the MDA cell line - cell viability counter screen (AID 743041; further: nearly all actives have a fitted effect of over 45% in size)
Summary of the method: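 In this qHTS counter assay, fluorescence intensity after CellTiter-Fluor addition indicated viability of MDA-kb2 AR-luc cells given compounds and R1881 for 16 h at 37C.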

[17] = qHTS assay to identify small molecule antagonists of the thyroid receptor (TR) signaling pathway - cell viability counter screen (AID 743064); further: nearly all actives have a fitted effect of over 50% in size; further: potency means the concentration at half of the fitted maximal effect
Summary of the method: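 Plate GH3.TRE-Luc cells; incubate 4 h at 37 °C; add compound, then T3 to 1 nM final; incubate 23.5 h; add CellTiter-Fluor; incubate 30 min at 37 °C, 5% CO2; read fluorescence.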

[18] = qHTS assay to identify small molecule antagonists of the thyroid receptor (TR) signaling pathway (AID 743065); further: nearly all actives have a fitted effect of over 55% in size; further: potency means the concentration at half of the fitted maximal effect
Summary of the method: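 GH3.TRE-Luc rat pituitary cells carrying two TR response elements driving luciferase were plated for 4 h, given compound plus 1 nM T3 (final), and incubated 23.5 h at 37 C. ONE-Glo luminescence measured reporter inhibition; CellTiter-Fluor fluorescence tracked cytotoxicity.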

[19] = target: Androgen receptor (Homo sapiens) (UniProt P10275); assay: qHTS assay to identify small molecule agonists of the androgen receptor (AR) signaling pathway (AID 743036; active means well fitted activation curve with a large enough effect in the signal ratio in the repeat runs, with a control signal flat, not every such curve was filed as active; the % refers to the signal ratio)
Androgen receptor (Homo sapiens), sequence (P10275 whole entry, looked up): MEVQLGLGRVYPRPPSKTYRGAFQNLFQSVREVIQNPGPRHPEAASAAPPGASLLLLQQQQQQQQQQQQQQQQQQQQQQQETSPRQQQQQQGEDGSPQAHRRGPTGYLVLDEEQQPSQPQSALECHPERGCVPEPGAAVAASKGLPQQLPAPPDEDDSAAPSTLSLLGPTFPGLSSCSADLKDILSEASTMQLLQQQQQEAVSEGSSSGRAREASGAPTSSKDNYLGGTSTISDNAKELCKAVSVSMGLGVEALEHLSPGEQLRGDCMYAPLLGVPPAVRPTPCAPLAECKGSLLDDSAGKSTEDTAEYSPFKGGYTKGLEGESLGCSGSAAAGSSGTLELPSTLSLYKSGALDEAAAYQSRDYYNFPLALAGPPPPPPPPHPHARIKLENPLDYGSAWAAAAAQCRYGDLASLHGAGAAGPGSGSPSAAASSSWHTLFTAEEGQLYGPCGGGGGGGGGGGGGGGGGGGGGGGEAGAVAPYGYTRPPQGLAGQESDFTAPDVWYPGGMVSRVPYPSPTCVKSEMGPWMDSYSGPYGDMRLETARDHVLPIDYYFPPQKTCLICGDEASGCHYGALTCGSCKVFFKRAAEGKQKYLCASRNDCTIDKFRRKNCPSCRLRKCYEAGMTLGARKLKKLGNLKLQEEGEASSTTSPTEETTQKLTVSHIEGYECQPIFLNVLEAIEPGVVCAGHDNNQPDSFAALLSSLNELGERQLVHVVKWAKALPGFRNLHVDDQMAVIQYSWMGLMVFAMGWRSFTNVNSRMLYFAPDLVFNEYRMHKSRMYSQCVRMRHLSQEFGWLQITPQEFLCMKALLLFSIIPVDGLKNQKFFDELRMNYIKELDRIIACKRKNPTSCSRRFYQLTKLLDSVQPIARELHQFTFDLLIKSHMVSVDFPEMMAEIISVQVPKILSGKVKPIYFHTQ
Summary of the method: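 Reporter line: GeneBLAzer AR-UAS-bla-GripTite (HEK293). Steps: plate cells, 4 h rest, add compounds, 16 h at 37C, add LiveBLAzer B/G substrate, 2 h at RT, read fluorescence.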

[20] = target: Androgen receptor (Homo sapiens) (UniProt P10275); assay: qHTS assay to identify small molecule agonists of the androgen receptor (AR) signaling pathway using the MDA cell line (AID 743040; further: nearly all actives have a fitted effect of over 20% in size)
Summary of the method: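 Cell-based luciferase reporter: MDA-kb2, MMTV promoter (AR + GR response elements). 16 h compound exposure at 37C; ONE-Glo, 30 min RT, luminescence.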

SMILES | outcome [1] | Potency [2] | outcome [3] | outcome [4] | outcome [5] | Potency [6] | outcome [7] | Potency [8] | Potency [9] | Potency [10] | Potency [11] | Potency [12] | Potency [13] | Potency [14] | Potency [15] | Potency [16] | Potency [17] | Potency [18] | outcome [19] | Potency [20]
C=Cc1c(C)c2cc3[nH]c(cc4nc(cc5nc(cc1[nH]2)C(C)=C5CCC(=O)O)C(CCC(=O)O)=C4C)c(C)c3C=C | inactive | inactive | inactive | inactive | inactive | inactive | inactive | inactive | inactive | inactive | inactive | inactive | inactive | inactive | inactive | inactive | inactive | inactive | – | –
NC(=S)N/N=C/c1cccnc1 | inactive | inactive | inactive | inactive | inactive | inactive | inactive | inactive | inactive | inactive | inactive | inactive | inactive | inactive | inactive | inactive | inactive | inactive | inactive | inactive
CC(=O)OCCc1ccccc1 | inactive | inactive | inactive | inactive | inactive | inactive | inactive | inactive | inactive | inactive | inactive | inactive | inactive | inactive | inactive | – | – | – | – | –
CCCCCCc1ccc(N)cc1 | inactive | inactive | inactive | inactive | inactive | inactive | inactive | inactive | inactive | inactive | inactive | 19.3 µM (active) | 34.4 µM (active) | 43.3 µM (active) | – | inactive | inactive | 30.6 µM (active) | inactive | inactive
CCCCOC(O)CC (centres undefined) | inactive | inactive | inactive | inactive | inactive | inactive | inactive | inactive | inactive | inactive | inactive | inactive | inactive | inactive | – | inactive | inactive | – | inactive | inactive
NCc1ccccc1 | inactive | inactive | inactive | inactive | inactive | inactive | inactive | inactive | inactive | inactive | inactive | inactive | inactive | inactive | inactive | inactive | inactive | inactive | – | –
O=C(O)/C=C/c1cnc[nH]1 | inactive | inactive | inactive | inactive | inactive | inactive | inactive | inactive | inactive | inactive | inactive | inactive | inactive | inactive | inactive | inactive | – | – | – | –
CCCC(C)C | inactive | inactive | inactive | inactive | inactive | inactive | inactive | inactive | inactive | inactive | inactive | inactive | inactive | inactive | inactive | inactive | inactive | – | – | –
CC(C)(C)c1cc(CO)cc(C(C)(C)C)c1O | inactive | inactive | inactive | inactive | inactive | inactive | inactive | inactive | inactive | 44.5 µM (active) | inactive | 31.2 µM (active) | 27.8 µM (active) | 22.1 µM (active) | – | inactive | – | – | – | –
S=C(S)NCCNC(=S)S | inactive | inactive | inactive | inactive | inactive | inactive | inactive | inactive | inactive | inactive | inactive | inactive | inactive | inactive | inactive | inactive | inactive | inactive | – | –
CN(C)CC/C=C1\c2ccccc2COc2ccccc21 | inactive | inactive | inactive | inactive | inactive | inactive | inactive | inactive | inactive | inactive | inactive | 29.8 µM (active) | 26.6 µM (active) | 29.8 µM (active) | – | inactive | 13.3 µM (active) | 23.7 µM (active) | inactive | inactive
O=C(CC(=O)c1ccccc1)c1ccccc1 | inactive | inactive | inactive | inactive | inactive | inactive | inactive | inactive | inactive | inactive | inactive | 36.9 µM (active) | 26.2 µM (active) | 23.3 µM (active) | inactive | inactive | – | inactive | – | –
CC(=O)OC/C=C/c1ccccc1 | inactive | inactive | inactive | inactive | inactive | inactive | inactive | inactive | inactive | inactive | inactive | inactive | inactive | inactive | inactive | inactive | – | inactive | – | –
CCCCCCCCN(C)C | inactive | inactive | inactive | inactive | inactive | inactive | inactive | inactive | inactive | inactive | inactive | inactive | inactive | inactive | inactive | – | inactive | inactive | – | –

Reference: PubChem BioAssay (Tox21)
